Measurements taken from PubChem BioAssay (NCATS).
Records with an inconclusive call do not appear. Active and inactive are the calls of the source. Unless noted, calls follow the shape of the dose curve; as a rule, active = well fitted curve in the direction sought with a large enough effect; inconclusive = small, poorly fitted or top-dose-only effect, or another doubt; inactive = no such curve, though single readings can be large; an effect the other way counts as inactive or inconclusive. Where a SMILES comes first, the peptide text is derived from it. [ ]: non-standard residue; d: D form. ξ: configuration not given here. ξLac(3-iPr) = CC(C)CC(O)C(=O)O; NMeV = CN[CH](C(=O)O)C(C)C; NMeA = CN[CH](C)C(=O)O; βAla = NCCC(=O)O

Columns and labels:
[1] = P-glycoprotein substrates identified in KB-8-5-11 adenocarcinoma cell line, qHTS therapeutic library screen (AID 1346987); also: nearly all actives have a fitted effect of over 65% in size; also: potency is read from the fitted curve at half-maximal effect
Procedure, shortened: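 In this qHTS, P-gp-rich KB-8-5-11 cells received library compounds across a concentration range. Viability was quantified by luminescence after 72 h at 37 degree C.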

[2] = Primary qHTS for inhibitors of nuclear receptor binding SET domain protein 2 (NSD2) in an isogenic RCH-ACV NSD2 p.E1099K mutant (9B) (AID 1645876); also: nearly all actives have a fitted effect of over 70% in size; also: potency is read from the fitted curve at half-maximal effect
[3] = Primary qHTS for inhibitors of nuclear receptor binding SET domain protein 2 (NSD2) in an RCH-ACV wild type WT cells (2C) (AID 1645877); also: nearly all actives have a fitted effect of over 70% in size; also: potency is read from the fitted curve at half-maximal effect
[4] = tested on: CRL-7250; assay: Cytotoxic Profiling of Annotated Libraries Using Quantitative High-Throughput Screening (AID 1296008); conditions: Five cell lines viability, CellTiter-Glo ATP luminescence, 48-72 h; max response: stronger effect = lower value; also: nearly all actives have a fitted effect of over 60% in size; also: potency is read from the fitted curve at half-maximal effect; as to max response: % is scaled to controls: 0 for no effect and ±100 for the full control effect
Procedure, shortened: (§1)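 Compounds were pin-transferred onto cells and incubated 48 or 72 hr at 37 degree Celsius, 95% humidity. CellTiter-Glo was added, plates sat 10 min at room temperature, then ATP-coupled luminescence was imaged as the viability read-out.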

[5] = tested on: CAOV3; assay: Primary qHTS to identify gynecologic anti-cancer compounds using libraries of approved drugs and bioactive compounds (AID 1345084); conditions: Gynecologic cancer cell panel viability, ATPlite luminescence, 48 h; series mostly up to 57.5 µM; also: nearly all actives have a fitted effect of over 55% in size; also: potency is read from the fitted curve at half-maximal effect
Procedure, shortened: (§2)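 48 h compound exposure at 37 C, 5% CO2; five-point qHTS. ATPlite luminescence readout of cell ATP.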

[6] = tested on: HeLa; assay: as above; conditions: Gynecologic cancer cell panel viability, ATPlite luminescence, 48 h; series mostly up to 57.5 µM
Procedure, shortened: as §2

[7] = tested on: SKOV3; assay: as above; conditions: Gynecologic cancer cell panel viability, ATPlite luminescence, 48 h; series mostly up to 57.5 µM
Procedure, shortened: as §2

[8] = target: Cytochrome P450 2D6 (Homo sapiens) (UniProt P10635); assay: Cytochrome P450 family 2 subfamily D member 6 (CYP2D6) small molecule antagonists: luciferase biochemical (cell-free) qHTS assay (AID 1645840; active = well fitted curve in the direction sought with a large enough effect in the repeat runs; an effect the other way counts as inactive or inconclusive; also: nearly all actives have a fitted effect of over 55% in size; also: potency is read from the fitted curve at half-maximal effect; as to activity change, negative = inhibition: % is scaled to controls: 0 for no effect and ±100 for the full control effect)
Procedure, shortened: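 P450-Glo CYP2D6 system: proluciferin substrate converted by enzyme to luciferin, read by luminescence proportional to activity. Enzyme-substrate mix with compound 10 min at room temperature, then NADPH regeneration 1 h before detection reagent.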

[9] = target: Cytochrome P450 2C9 (Homo sapiens) (UniProt P11712); assay: Cytochrome P450 family 2 subfamily C member 9 (CYP2C9) small molecule antagonists: luciferase biochemical (cell-free) qHTS assay (AID 1645842; active = well fitted curve in the direction sought with a large enough effect in the repeat runs; an effect the other way counts as inactive or inconclusive; also: nearly all actives have a fitted effect of over 55% in size; also: potency is read from the fitted curve at half-maximal effect)
Procedure, shortened: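 P450-Glo CYP2C9 system: proluciferin substrate with enzyme in mix containing 0.4% BSA, 10 min at room temperature, then NADPH regeneration solution added and incubated 1 h at 37C. Detection reagent stopped reaction; luminescence read after 20 min as RLU.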

[10] = target: Catechol O-methyltransferase (Homo sapiens) (UniProt P21964); assay: Confirmatory Screen for Target Class Profiling of Small Molecule Inhibitors of Methyltransferases (AID 1745852; calls by dose curve; also: potency is read from the fitted curve at half-maximal effect; as to activity change, negative = inhibition: % is scaled to controls: 0 for no effect and ±100 for the full control effect); conditions: MTase-Glo luminescence, SAH detection, recombinant enzyme; measured here: COMT max response; stronger effect = lower value
[11] = target: Guanidinoacetate N-methyltransferase (Homo sapiens) (UniProt Q14353); assay: as above; conditions: activity change, negative = inhibition: at 57.3 µM (top of the series) unless noted
[12] = target: Nicotinamide N-methyltransferase (Homo sapiens) (UniProt P40261); assay: as above; conditions: MTase-Glo luminescence, SAH detection, recombinant enzyme; measured here: NNMT max response; stronger effect = lower value
[13] = target: Phenylethanolamine N-methyltransferase (Homo sapiens) (UniProt P11086); assay: as above; conditions: MTase-Glo luminescence, SAH detection, recombinant enzyme; measured here: PNMT max response; stronger effect = lower value
[14] = tested on: HEK293; assay: Cytotoxic Profiling of Annotated Libraries Using Quantitative High-Throughput Screening (AID 1296008); conditions: Five cell lines viability, CellTiter-Glo ATP luminescence, 48-72 h; max response: stronger effect = lower value; also: nearly all actives have a fitted effect of over 60% in size; also: potency is read from the fitted curve at half-maximal effect; as to max response: % is scaled to controls: 0 for no effect and ±100 for the full control effect
Procedure, shortened: as §1

[15] = tested on: KB-3-1; assay: as above; conditions: Five cell lines viability, CellTiter-Glo ATP luminescence, 48-72 h; max response: stronger effect = lower value
Procedure, shortened: as §1

[16] = tested on: CRL-7250; assay: qHTS assay to identify novel small-molecules to repurpose for Merkel cell carcinoma treatment (AID 1296009); conditions: MCC and control cell lines, CellTiter-Glo viability, 72 h; series mostly up to 92 µM; also: nearly all actives have a fitted effect of over 60% in size
Procedure, shortened: (§3)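 Luminescence from CellTiter-Glo, read 10 min after addition at room temperature, reported viability following a 72 hr, 37 degree celsius treatment with NPC or MIPE compounds in titration; values normalized to plate controls.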

[17] = tested on: NIH3T3; assay: as above; conditions: MCC and control cell lines, CellTiter-Glo viability, 72 h; at 44.8 µM (top of the series) unless noted
Procedure, shortened: as §3

[18] = tested on: HACAT; assay: as above; conditions: MCC and control cell lines, CellTiter-Glo viability, 72 h; at 44.8 µM (top of the series) unless noted
Procedure, shortened: as §3

[19] = qHTS drug screen for cell cycle checkpoint inhibitors in PARPi-resistant BRCA-mutant ovarian cancer cell lines. (AID 1963452; calls by dose curve; also: potency is read from the fitted curve at half-maximal effect); conditions: PEO1/OlaR viability, CellTiter-Glo luminescence, 96 h; for Z-AUC: stronger effect = lower value
Procedure, shortened: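 PEO1, PEO4 and PEO1/OlaR ovarian cancer cells, 600 per well, exposed 96 h at 37C to a dilution series. Viability read by CellTiter-Glo luminescence, normalized to DMSO and empty wells; activity summarized as Z-AUC.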

Cytochrome P450 2D6 (Homo sapiens), sequence (P10635 whole entry, looked up): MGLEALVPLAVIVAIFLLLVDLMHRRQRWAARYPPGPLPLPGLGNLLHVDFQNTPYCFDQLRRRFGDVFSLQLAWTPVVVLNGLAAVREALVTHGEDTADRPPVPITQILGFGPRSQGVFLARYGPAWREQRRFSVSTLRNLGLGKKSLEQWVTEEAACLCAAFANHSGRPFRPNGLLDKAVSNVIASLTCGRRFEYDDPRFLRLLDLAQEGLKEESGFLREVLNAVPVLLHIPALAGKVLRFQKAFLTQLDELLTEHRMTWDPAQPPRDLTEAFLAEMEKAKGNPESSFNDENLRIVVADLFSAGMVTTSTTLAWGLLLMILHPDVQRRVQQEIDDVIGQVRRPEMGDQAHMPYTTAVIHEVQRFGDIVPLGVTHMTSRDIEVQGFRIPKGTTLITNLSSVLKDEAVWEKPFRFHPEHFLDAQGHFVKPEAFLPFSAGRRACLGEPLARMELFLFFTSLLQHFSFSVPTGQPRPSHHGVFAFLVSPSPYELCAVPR
Cytochrome P450 2C9 (Homo sapiens), sequence (P11712 whole entry, looked up): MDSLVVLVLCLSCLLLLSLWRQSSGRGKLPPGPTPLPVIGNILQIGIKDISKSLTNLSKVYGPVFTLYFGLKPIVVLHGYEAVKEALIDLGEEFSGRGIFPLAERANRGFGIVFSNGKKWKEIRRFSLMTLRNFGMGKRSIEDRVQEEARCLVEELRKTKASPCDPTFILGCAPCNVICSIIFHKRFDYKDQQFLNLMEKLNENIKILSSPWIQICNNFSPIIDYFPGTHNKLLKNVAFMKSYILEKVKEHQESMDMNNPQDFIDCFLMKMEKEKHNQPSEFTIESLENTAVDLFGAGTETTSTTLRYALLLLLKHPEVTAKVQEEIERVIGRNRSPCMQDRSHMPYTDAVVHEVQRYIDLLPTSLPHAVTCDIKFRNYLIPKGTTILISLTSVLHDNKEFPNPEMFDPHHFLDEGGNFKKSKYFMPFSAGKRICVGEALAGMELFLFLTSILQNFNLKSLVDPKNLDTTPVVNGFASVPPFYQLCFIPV
Catechol O-methyltransferase (Homo sapiens), sequence (P21964 whole entry, looked up): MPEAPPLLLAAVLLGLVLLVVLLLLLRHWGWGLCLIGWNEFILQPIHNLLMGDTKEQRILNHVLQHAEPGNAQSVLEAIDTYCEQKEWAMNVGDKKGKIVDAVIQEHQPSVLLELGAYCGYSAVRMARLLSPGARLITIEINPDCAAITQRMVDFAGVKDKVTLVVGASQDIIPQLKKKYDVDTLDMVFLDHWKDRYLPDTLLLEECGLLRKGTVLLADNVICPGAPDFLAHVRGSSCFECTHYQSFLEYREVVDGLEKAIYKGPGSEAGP
Phenylethanolamine N-methyltransferase (Homo sapiens), sequence (P11086 whole entry, looked up): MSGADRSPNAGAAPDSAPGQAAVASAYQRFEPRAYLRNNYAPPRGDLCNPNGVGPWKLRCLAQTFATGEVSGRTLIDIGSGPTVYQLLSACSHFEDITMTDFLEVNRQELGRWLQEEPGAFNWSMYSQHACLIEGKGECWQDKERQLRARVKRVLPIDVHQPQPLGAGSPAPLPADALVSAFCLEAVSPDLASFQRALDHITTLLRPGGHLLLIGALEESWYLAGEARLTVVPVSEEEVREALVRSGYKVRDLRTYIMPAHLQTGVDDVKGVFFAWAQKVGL
Nicotinamide N-methyltransferase (Homo sapiens), sequence (P40261 whole entry, looked up): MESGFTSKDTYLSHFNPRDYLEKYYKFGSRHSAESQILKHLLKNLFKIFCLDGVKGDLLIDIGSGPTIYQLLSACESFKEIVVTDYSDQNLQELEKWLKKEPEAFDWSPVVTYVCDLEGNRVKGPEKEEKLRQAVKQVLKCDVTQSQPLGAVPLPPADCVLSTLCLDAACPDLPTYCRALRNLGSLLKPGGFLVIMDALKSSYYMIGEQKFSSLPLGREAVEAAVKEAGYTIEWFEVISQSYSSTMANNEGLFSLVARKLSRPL

CC(=O)O[C@H]1C[C@@H](C)O[C@H]2O[C@@H]3CC4CC[C@@H]5C(CC[C@]6(C)[C@@H](C7=CC(=O)OC7)CC[C@]56O)[C@@]4(C=O)C[C@H]3O[C@]21O (stereo partly drawn)
active: Potency [1] 86.2 nM | Potency [2] 48.3 nM | Potency [3] 68.2 nM | Potency [4] 43.2 nM | Potency [5] 282 nM | Potency [6] 126 nM | Potency [7] 112 nM

O=C1Nc2ccc3ncsc3c2/C1=C/c1cnc[nH]1
-5.42%: activity change, negative = inhibition [11]
-8.72%: activity [12]
active: Potency [8] 1690 nM | Potency [9] 3380 nM | Potency [2] 649 nM | Potency [3] 578 nM | Potency [14] 5170 nM | Potency [15] 2310 nM | Potency [6] 22400 nM
-10%: activity [13]
-10.3%: activity [10]

COC1CC(OC2CCC3(C=O)C(CCC4C3CCC3(C)C(C5=CC(=O)OC5)CCC43O)C2)OC(C)C1O (stereo not drawn)
active: Potency [2] 79.6 nM | Potency [3] 126 nM | Potency [14] 112 nM | Potency [15] 252 nM | Potency [5] 316 nM | Potency [6] 224 nM | Potency [7] 199 nM

C[C@H]1CCC[C@H](O)CCC/C=C/c2cc(O)cc(O)c2C(=O)O1
active: Potency [2] 14500 nM | Potency [3] 14500 nM | Potency [11] 3410 nM
inactive: outcome [4] | Potency [16] | outcome [17] | Potency [5] | Potency [6] | Potency [7]
-96.3%: activity [10]
-89%: activity [12]
-98.1%: activity [13]

CN1C(=O)[C@]23CC4C(C)(C)[C@@]5(C[C@@]41CN2CC[C@@]3(C)O)C(=O)Nc1c5ccc2c1OC=CC(C)(C)O2 (stereo partly drawn)
inactive: Potency [1] | Potency [2] | Potency [3] | max response [4] -5.32% | Potency [5] | Potency [6] | Potency [7]

C/C=C(\C)C(=O)O[C@H]1CC2C(=C1C)[C@H]1OC(=O)[C@](C)(O)[C@]1(O)[C@H](OC(=O)CCC)C[C@@]2(C)OC(C)=O (stereo partly drawn)
active: Potency [2] 1000 nM | Potency [3] 709 nM | Potency [4] 2240 nM
inactive: Potency [1] | Potency [7]

CN1CN(c2ccccc2)C2(CCN(CCCC(=O)c3ccc(F)cc3)CC2)C1=O
inactive: max response [15] -4.39% | Potency [5] | Potency [6] | Potency [7]
active: Potency [2] 23000 nM | Potency [3] 25800 nM | Potency [14] 14600 nM

CCCCn1cc(C(=O)c2cccc3ccccc23)c2ccccc21
inactive: Potency [1] | Potency [8] | Potency [9] | Potency [2] | Potency [3] | outcome [18] | Potency [5] | Potency [6] | Potency [7]

CC(=O)OC[C@]12C[C@H](OC(C)=O)C(C)=C[C@H]1O[C@@H]1[C@H](O)[C@@H](O)[C@@]2(C)[C@]12CO2
active: Potency [2] 101 nM | Potency [3] 89.8 nM | Potency [15] 180 nM | Potency [5] 1000 nM

C/C=C(/C)C(=O)O[C@H]1[C@@H]2[C@H](C)C(=O)O[C@@H]2C[C@@H](C)[C@@H]2C=CC(=O)[C@]21C
active: Potency [2] 12700 nM | Potency [3] 10100 nM
inactive: max response [14] -117%

CCC(C)C1NC(=O)C2CCCN2C(=O)C(CC(C)C)OC(=O)CCNC(=O)C(C)N(C)C(=O)C(C(C)C)N(C)C1=O (stereo not drawn) (cyclo([ξLac(3-iPr)]PI[NMeV][NMeA][βAla]); configuration not given here)
inactive: Potency [1]
active: Potency [2] 2710 nM | Potency [3] 1920 nM

CCOC(=O)c1ccc(-c2ccc(OC(=O)N(C)Cc3cccc(-c4ccncc4)c3)cc2)cc1
inactive: Potency [1] | Potency [2] | Potency [3] | Potency [5] | Potency [6] | Potency [7]
active: Potency [8] 6740 nM | Potency [9] 952 nM | Potency [14] 9200 nM

NNC(=O)c1nn(Cc2ccc(Cl)cc2Cl)c2ccccc12
inactive: max response [15] -14.6%

CC1=CC2/C=C(\C)CCC(O)C(O)/C=C/C(=O)C23C(=O)NC(CC(C)C)C3C1C (stereo not drawn)
active: Potency [2] 2240 nM | Potency [3] 2000 nM | Potency [14] 2820 nM

C/C(=C\c1csc(C)n1)[C@@H]1C[C@@H]2O[C@@H]2CCC[C@H](C)[C@H](O)[C@@H](C)C(=O)C(C)(C)[C@@H](O)CC(=O)O1
-2.36: Z-AUC ([19]; measured here: PEO4 Z-AUC)
-2.45: Z-AUC ([19]; measured here: PEO1 parental Z-AUC)
active: Potency [1] 5.8 nM | Potency [2] 37.2 nM | Potency [3] 26.3 nM | Potency [19] 8.7 nM | Potency [14] 6.5 nM | Potency [15] 8.2 nM

C[C@]12CC[C@H](OC3OC(CO)C(O)C(O)C3OC3OC(CO)C(O)C(O)C3O)C[C@@H]1CC[C@@H]1C2CC[C@]2(C)[C@@H](C3=CC(=O)OC3)CC[C@]12O (stereo partly drawn)
active: Potency [2] 4300 nM
inactive: max response [15] 6.08% | outcome [17] inactive [at 17.4 µM] | Potency [5] | Potency [6] | Potency [7]

CCCCCn1cc(C(=O)Cc2ccccc2OC)c2ccccc21
active: Potency [9] 1900 nM
inactive: Potency [8] | Potency [6] | Potency [7]

CC(C)C(=O)O[C@H]1[C@@H]2[C@H](C)C(=O)O[C@@H]2C[C@@H](C)[C@@H]2C=CC(=O)[C@]21C
inactive: Potency [5]
active: Potency [1] 16100 nM | Potency [2] 3580 nM | Potency [3] 2840 nM | Potency [14] 9040 nM

C[C@]12CC[C@H](O[C@@H]3O[C@H](CO)[C@@H](O)[C@H](O)[C@H]3O)CC1CC[C@@H]1C2CC[C@]2(C)[C@@H](C3=CC(=O)OC3)CC[C@]12O (stereo partly drawn)
active: Potency [1] 6320 nM | Potency [2] 2520 nM | Potency [3] 3170 nM | Potency [14] 3170 nM | Potency [6] 10000 nM | Potency [7] 8910 nM
inactive: outcome [17] inactive [at 17.4 µM]

C/C1=C/[C@@H](C)C/C=C/[C@H]2[C@@H]3O[C@]3(C)[C@@H](C)[C@H]3[C@H](Cc4c[nH]c5ccccc45)NC(=O)[C@]32C(=O)/C=C\C(=O)[C@@H]1O
inactive: Potency [5] | Potency [6]
active: Potency [2] 3990 nM | Potency [3] 502 nM | Potency [15] 7960 nM
